Source: ChEMBL document CHEMBL3988442, “University of Dundee, Small-Polar-MMV Screening Library” (2021)

Molecular target: T1, Methionyl-tRNA synthetase, putative (Leishmania donovani (strain BPK282A1)) (UniProt E9BF75)
T1 sequence (whole entry): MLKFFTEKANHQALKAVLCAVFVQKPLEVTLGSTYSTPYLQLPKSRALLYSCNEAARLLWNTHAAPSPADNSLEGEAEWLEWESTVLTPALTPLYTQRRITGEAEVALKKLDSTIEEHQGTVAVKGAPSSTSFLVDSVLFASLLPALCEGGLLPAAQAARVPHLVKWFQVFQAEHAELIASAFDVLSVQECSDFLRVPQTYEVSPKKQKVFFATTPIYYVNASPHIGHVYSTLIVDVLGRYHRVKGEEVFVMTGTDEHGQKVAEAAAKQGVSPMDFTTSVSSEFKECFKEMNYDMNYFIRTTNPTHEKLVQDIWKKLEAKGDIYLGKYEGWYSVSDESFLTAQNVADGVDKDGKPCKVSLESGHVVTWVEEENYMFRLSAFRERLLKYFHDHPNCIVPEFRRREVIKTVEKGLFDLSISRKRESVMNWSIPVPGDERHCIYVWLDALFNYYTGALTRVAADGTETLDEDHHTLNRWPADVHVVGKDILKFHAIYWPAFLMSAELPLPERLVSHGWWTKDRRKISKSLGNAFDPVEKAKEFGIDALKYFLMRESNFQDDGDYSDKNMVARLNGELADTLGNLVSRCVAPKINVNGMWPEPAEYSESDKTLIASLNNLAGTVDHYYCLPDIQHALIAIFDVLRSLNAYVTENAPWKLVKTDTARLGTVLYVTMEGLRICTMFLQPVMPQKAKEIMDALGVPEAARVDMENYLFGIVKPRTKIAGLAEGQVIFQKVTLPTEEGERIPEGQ
Test: Leishmania donovani Methionine tRNA synthetase (LdMetRS):v7. Dose response assay
Type: functional
Design: conc 80 nM, time 150 minutes

## Cc1nc(N[C@H](C(=O)O)C(C)C)c2c3c(sc2n1)CCCC3
MAX_EFFECT 7.978723404
  PXC50: < 4
MAX_EFFECT 8.29015544
  PXC50: < 4

## CC(C)(C)c1nc(NCCO)c2c3c(sc2n1)CCCC3
MAX_EFFECT 6.632653061
  PXC50: < 4
MAX_EFFECT 7.323232323
  PXC50: < 4

## CS(=O)(=O)N1CCN(c2ccc3ccc(C(=O)NCCN4CCOCC4)cn23)CC1
BOTTOM 1.032447983, HILLSLOPE 3.01577023, MAX_EFFECT 61.72248804, TOP 62.04525005
  PXC50: 4.88
BOTTOM -0.949038422, HILLSLOPE 2.220287811, MAX_EFFECT 68.73857404, TOP 70.86130279
  PXC50: 4.83

## Nc1noc2ccc(-c3cnc4ccc(N5CCCCC5)nn34)cc12
BOTTOM 2.074435444, HILLSLOPE 0.92774459, MAX_EFFECT 58.33333333, TOP 100.0
  PXC50: 4.06
BOTTOM -0.552717408, HILLSLOPE 0.869319648, MAX_EFFECT 51.90839695, TOP 100.0
  PXC50: 4.01

## COCCN(Cc1sccc1C)c1nc(C)nc2sccc12
MAX_EFFECT 12.79373368
  PXC50: < 4
MAX_EFFECT 17.23237598
  PXC50: < 4

## CCNC(=O)c1ccc2ccc(N(CC)CC)n2c1
MAX_EFFECT 16.85185185
  PXC50: < 4
MAX_EFFECT 25.35211268
  PXC50: < 4

## Cc1nc(N2CCC(CCN3CCCC3)CC2)c2ccsc2n1
MAX_EFFECT 38.29787234
  PXC50: < 4
MAX_EFFECT 38.86010363
  PXC50: < 4

## Cc1ccc(CSc2nc(N)cc(NCC(=O)N3CCNCC3)n2)cc1
BOTTOM -2.199449509, HILLSLOPE 1.075485519, MAX_EFFECT 68.11594203, TOP 100.0
  PXC50: 4.29
BOTTOM -2.347869122, HILLSLOPE 1.011463002, MAX_EFFECT 66.66666667, TOP 100.0
  PXC50: 4.27
BOTTOM -6.039839519, HILLSLOPE 1.064095709, MAX_EFFECT 59.36952715, TOP 57.65563111
  PXC50: 4.81

## Cn1nc(Cn2ccnc2)c2c1CN(c1nccs1)C2
BOTTOM 0.559364067, HILLSLOPE 0.919078395, MAX_EFFECT 71.42857143, TOP 99.25901822
  PXC50: 4.44
BOTTOM -1.637231388, HILLSLOPE 0.873521348, MAX_EFFECT 76.08695652, TOP 100.0
  PXC50: 4.55
BOTTOM -15.97247073, HILLSLOPE 2.274903325, MAX_EFFECT 57.26795096, TOP 100.0
  PXC50: 4.1

## CCc1cccc(Nc2nc(NCCO)c3sccc3n2)c1
MAX_EFFECT 17.21470019
  PXC50: < 4
MAX_EFFECT 27.31277533
  PXC50: < 4
MAX_EFFECT 37.39669421
  PXC50: < 4

## CN(C)CCNc1nc(Nc2ccc(F)c(F)c2)nc2c1cnn2C
BOTTOM 0.475518208, HILLSLOPE 0.90804468, MAX_EFFECT 68.49315068, TOP 100.0593914
  PXC50: 4.37
BOTTOM 1.11826122, HILLSLOPE 1.149142478, MAX_EFFECT 65.47169811, TOP 85.8972695
  PXC50: 4.44
BOTTOM 3.189178936, HILLSLOPE 1.201155954, MAX_EFFECT 69.44971537, TOP 84.11641449
  PXC50: 4.53

## Cc1nc(NCCC(C)C)c2c3c(sc2n1)CCCC3
MAX_EFFECT 30.4
  PXC50: < 4
MAX_EFFECT 33.86243386
  PXC50: < 4

## C[C@H](CO)Nc1nc(Nc2ccc(F)c(F)c2)nc2c1cnn2C
BOTTOM 0.704945414, HILLSLOPE 0.848291247, MAX_EFFECT 90.56603774, TOP 99.28027428
  PXC50: 5.18
BOTTOM -2.01884568, HILLSLOPE 0.856610715, MAX_EFFECT 86.93586698, TOP 98.70470885
  PXC50: 5.08
BOTTOM -5.653457492, HILLSLOPE 0.743768618, MAX_EFFECT 93.13304721, TOP 109.1674954
  PXC50: 5.06

## NC(=O)c1cc(Nc2ncccc2S(N)(=O)=O)cc(C(F)(F)F)c1
MAX_EFFECT 8.583690987
  PXC50: < 4
MAX_EFFECT 8.863198459
  PXC50: < 4
MAX_EFFECT 9.501187648
  PXC50: < 4

## OCCNc1nccc(Nc2cccc(F)c2)n1
MAX_EFFECT 6.168224299
  PXC50: < 4
MAX_EFFECT 6.404958678
  PXC50: < 4
MAX_EFFECT 9.691629956
  PXC50: < 4

## CCc1cc2c(NCc3ccccn3)nc(C)nc2s1
MAX_EFFECT 3.194103194
  PXC50: < 4
MAX_EFFECT 6.030150754
  PXC50: < 4

## c1cc(-c2ccc3c(c2)CCC32CCN(c3nncs3)CC2)co1
BOTTOM 1.725579768, HILLSLOPE 1.730442881, MAX_EFFECT 81.97573657, TOP 100.0
  PXC50: 4.31
BOTTOM 2.845642281, HILLSLOPE 1.539467031, MAX_EFFECT 93.05555556, TOP 100.0
  PXC50: 4.55
BOTTOM 5.084669568, HILLSLOPE 1.629318142, MAX_EFFECT 90.60402685, TOP 100.0
  PXC50: 4.52

## O=C(c1ccc2ccc(N3CCN(CC4CC4)CC3)n2c1)N1CCCO1
MAX_EFFECT 19.44444444
  PXC50: < 4
MAX_EFFECT 22.0657277
  PXC50: < 4

## COCCNc1nc(-c2ccccn2)nc2sc3c(c12)CCCC3
BOTTOM 1.822787583, HILLSLOPE 1.291311311, MAX_EFFECT 71.49122807, TOP 102.6012048
  PXC50: 4.27
BOTTOM -5.083400143, HILLSLOPE 1.043102409, MAX_EFFECT 66.66666667, TOP 106.555572
  PXC50: 4.25

## Cc1nc(N2CCN(c3ncccn3)CC2)c2c3c(sc2n1)CCC3
MAX_EFFECT 14.75409836
  PXC50: < 4
MAX_EFFECT 18.71657754
  PXC50: < 4

## CN(c1ncnc2c1cnn2C)C1CCCN(c2cccnn2)C1 (centres undefined)
MAX_EFFECT 40.92592593
  PXC50: < 4
MAX_EFFECT 46.94835681
  PXC50: < 4

## Cn1ncc2c(NCCS(C)(=O)=O)nc(Nc3ccc(F)c(F)c3)nc21
MAX_EFFECT 19.95249406
  PXC50: < 4
MAX_EFFECT 30.90128755
  PXC50: < 4
MAX_EFFECT 33.0754352
  PXC50: < 4

## CCCNc1nc(-c2ccc(C)cc2)cc(C(F)(F)F)n1
MAX_EFFECT 6.21761658
  PXC50: < 4
MAX_EFFECT 10.10638298
  PXC50: < 4

## NCC1Cc2cc(-c3nccc(N4CCC(O)CC4)n3)cc(F)c2O1 (centres undefined)
BOTTOM 4.57074024, HILLSLOPE 1.301030074, MAX_EFFECT 74.63768116, TOP 104.4144526
  PXC50: 4.29
BOTTOM 7.212229631, HILLSLOPE 1.389029539, MAX_EFFECT 78.85304659, TOP 100.0
  PXC50: 4.36
BOTTOM 8.369250909, HILLSLOPE 1.751405643, MAX_EFFECT 88.77887789, TOP 100.0
  PXC50: 4.37

## Cn1ncc2c(Nc3ccc(F)c(F)c3)nc(Nc3ccc(F)c(F)c3)nc21
MAX_EFFECT 4.405286344
  PXC50: < 4
MAX_EFFECT 13.01652893
  PXC50: < 4
MAX_EFFECT 15.66731141
  PXC50: < 4

## CN(CCN)c1nc(Nc2ccc(F)c(F)c2)nc2c1cnn2C
BOTTOM 2.133170856, HILLSLOPE 1.093077372, MAX_EFFECT 77.62557078, TOP 100.0
  PXC50: 4.41
BOTTOM 3.57857286, HILLSLOPE 1.096477566, MAX_EFFECT 74.90566038, TOP 102.700119
  PXC50: 4.36
BOTTOM 5.354463627, HILLSLOPE 0.967320352, MAX_EFFECT 79.31688805, TOP 100.0
  PXC50: 4.54

## Nc1nc(CSc2ccccn2)nc2sc3c(c12)CCCCC3
MAX_EFFECT 34.13333333
  PXC50: < 4
MAX_EFFECT 39.15343915
  PXC50: < 4

## OCCNc1ccnc(Nc2cccc(F)c2)n1
MAX_EFFECT 29.67244701
  PXC50: < 4
MAX_EFFECT 30.83700441
  PXC50: < 4
MAX_EFFECT 32.02479339
  PXC50: < 4
